# Assay results taken from PubChem BioAssay AID1117361 (Southern Research Institute, 2015).
# Out of some 3,600 compounds screened, about 900 (25%) were called active. These entries were drawn from the full list. Results with a measured potency or affinity are listed apart. Values without a mark were called inactive. The rule behind the calls is not given here.
# Target: Protein Tat (Human immunodeficiency virus type 1 group M subtype B (isolate HXB2)) (UniProt P04608)
# Assay: HIV-1 Tat–TAR interaction blockers – biochemical, fluorescence polarization, FAM-labeled TAR RNA, counter-screen for Vif-APOBEC3G degradation inhibitor project, dose response (AID 1117361)
# Details: Tat-TAR RNA binding; series mostly up to 100 µM; inhibition: at the top concentration
SMILES,inhibition [%],outcome
S=c1[nH]nc(COc2ccc(Cl)cc2)o1,12.4,–
O=C(NNc1cc(Cl)cc(Cl)c1)c1c(F)cccc1Cl,–,inactive
S=c1nc(-c2ccc(Br)cc2)oc2c1CCCC2,13,–
CCOC(=O)N1CCN(CC(=O)c2ccc3c(c2)CCN3C(C)=O)CC1,10.1,–
Cc1ccc(Cc2cnc(NC(=O)/C(C#N)=C/c3ccc(-c4ccc([N+](=O)[O-])cc4)o3)s2)cc1,10.8,–
CC(OC(=O)c1ccc([N+](=O)[O-])o1)C(=O)NC1CCCCC1C (centres undefined),7.42,–
COc1cc(O)oc1C=Nc1ccccc1,8.78,–
CCOc1ccccc1C1CC(=O)NC(SCC)=C1C#N (centres undefined),10.8,–
O=S(=O)(Nc1ccc(Cc2ccncc2)cc1)c1ccc(Br)cc1,–,inactive
COc1ccc(N(CC(=O)NCCC2=CCCCC2)S(=O)(=O)c2ccccc2)cc1,11.6,–
O=C1CC(c2ccco2)CC(O)=C1C=NCC1CCNCC1 (centres undefined),–,inactive
CCCN(CC(=O)Nc1ccccc1C)C(=O)COC(=O)c1cnc(C)cn1,–,inactive
CC(C)(C)NC(=O)CSc1nnc(-c2ccncc2)n1Cc1ccccc1,6.76,–
CCOC(=O)Cn1c(=O)oc2cc(S(=O)(=O)NC3CCCc4ccccc43)ccc21 (centres undefined),–,inactive
CCn1c(SC(C)C(=O)NC2CCCc3ccccc32)nnc1-c1cccs1 (centres undefined),3.38,–
c1ccc2c(c1)ccc1nnc(SCc3ccc4c(c3)OCO4)n12,12.2,–
CCC(c1ccc(O)c(O)c1)C(CC)c1ccc(O)c(O)c1 (centres undefined),3.01,–
CSc1ccc(CN(C)CC(=O)NC(=O)NCCC2=CCCCC2)cc1,–,inactive
COc1cc(/C=N/N=C(N)N)ccc1OCc1ccc(Cl)cc1,–,inactive
CSc1cccc(-n2cc(-c3ccc4c(c3)OCO4)[nH]c2=O)c1,3.41,–
CSCC[C@@H](Nc1nc(-c2ccccc2)nc2c1oc1ccccc12)C(=O)O,4.09,–
CN1CCN(C(=O)C2CCN(S(=O)(=O)c3cnc[nH]3)CC2)CC1,8.19,–

SMILES,inhibition [%],outcome
C/C=C/c1ccc(OCC(=O)N2CCc3cc(OC)c(OC)cc3C2)c(OC)c1,1.65,–
COCCCNC(=O)c1cc(OC)c(OC)c(OC)c1,–,inactive
Cc1nn(-c2ccccc2)cc1/C=N/O,12.2,–
CCCc1nc(SCC(=O)N2CCCc3ccccc32)c2c(=O)n(C)c(=O)n(C)c2n1,–,inactive
O=C(NC(Cc1ccccc1)c1nc2ccccc2[nH]1)c1cccc([N+](=O)[O-])c1 (centres undefined),–,inactive
CCOC(=O)C1=C(C)N=c2s/c(=C/c3ccco3)c(=O)n2C1c1cccc(OC)c1 (centres undefined),1.65,–
CCOC(=O)C1=C(C)NC(C)=C(C(=O)OCC)C1c1cn(-c2ccccc2)nc1-c1ccco1,25,–
O=C(CN1c2ccccc2Sc2ccccc21)NNC(=S)Nc1ccc(Cl)cc1Cl,1.35,–
CCCn1nc(NC(=O)c2cccs2)c2cc3ccccc3nc21,16.2,–
CC1=C(SCc2ccccc2)C(=O)c2ccccc2C1=O,–,inactive
CCCCNC(=O)c1onc(CSc2ccc(C(C)C)cc2)c1C(=O)O,0.68,–
COc1ccc(CCN(C)C(=O)COC(=O)/C=C/c2ccc(C)o2)cc1OC,8.35,–
Cn1nc(C(F)(F)F)c(C#N)c1N1CCN(c2ccc(F)cc2)CC1,6.08,–
Cn1cc(/C=C/C(=O)N2CCCC(C(=O)c3cccc(C(F)(F)F)c3)C2)cn1 (centres undefined),6.6,–
CCOC(=O)C1Nc2ccc(Br)cc2C2C=CCC12 (centres undefined),5.68,–
CC(C)Cc1nc2oc3c(NCC(C)O)ncnc3c2c2c1CCCC2 (centres undefined),–,inactive
O=C(NC1CCCCC1)C(c1ccc(F)cc1)N(C(=O)Cc1ccsc1)c1ccc(F)cc1 (centres undefined),0.68,–
O=C1C(O)CC2c3ccccc3CC3(CCCC3)N12 (centres undefined),16.2,–
Cc1ccc2c(c1)NC(=O)c1cc([N+](=O)[O-])ccc1O2,6.6,–
CCCCn1c(NCc2ccccc2NS(=O)(=O)c2ccc(C)cc2)nc2ccccc21,4.73,–
CCOC(=O)C1=C(c2ccccc2)NC(=O)NC1c1cc(Cl)c(O)c(OC)c1 (centres undefined),0.82,–
CCOc1ccc(NC(=O)C(C)SC(N)=O)cc1 (centres undefined),–,inactive

SMILES,inhibition [%],outcome
CCOc1cc(/C=C2/C(=O)N(c3ccccc3)N=C2C)ccc1OC(=O)c1ccco1,0.68,–
O=C(NC1CCN(C(=S)NCc2ccco2)CC1)C12CC3CC(CC(C3)C1)C2,–,inactive
Cc1[nH]nc2c1C(c1cn[nH]c1-c1ccc(F)cc1)C(C#N)=C(N)O2 (centres undefined),9.46,–
COc1ccc2c(c1)O[C@@H](c1ccc3c(c1)OCO3)[C@H](OC(=O)Nc1cc(OC)c(OC)c(OC)c1)C2=O,–,inactive
Cn1cc(Br)c(C(=O)NC2CCCCC2)n1,4.73,–
CCOCCCNC(=S)Nc1ccc2nc(N3CCN(CC)CC3)cc(C)c2c1,7.68,–
Cc1nn(Cc2ccc(Cl)cc2Cl)c(C)c1NC(=O)NC12CC3CC(CC(C3)C1)C2,–,inactive
Cc1c(C)c2ccc(O[C@@H]3O[C@H](CO)[C@H](O)[C@H](O)[C@H]3O)c(C)c2oc1=O,6.35,–
Cn1c(SCC(=O)NC(c2ccccc2)c2ccccc2)nnc1-c1cccs1,3.38,–
CCCC(=O)Nc1ccc(Br)cn1,4.05,–
O=C(Nc1ccc(F)cc1F)c1noc2c1CCC2,–,inactive
O=C(Nc1ccccc1F)c1ccc(S(=O)(=O)NCC2CCCO2)cc1 (centres undefined),4.77,–
CC12CCC(C(=O)Nc3ccc(Br)cn3)(OC1=O)C2(C)C (centres undefined),–,inactive
CC(C)(C)C1CCC(OC(=O)C[N+]2(C)CCCCC2)CC1 (centres undefined),–,inactive
COc1ccc(CNC(=O)C2CCCN(S(=O)(=O)c3c(C)nn(C)c3C)C2)cc1 (centres undefined),–,inactive
CCCn1c(Sc2nnnn2-c2ccccc2)n[nH]c1=O,–,inactive
N#Cc1c(-c2ccccc2)nc2n1CCS2,–,inactive
O=C(Nc1nccc(-c2cccs2)n1)c1ccccc1Cl,7.5,–
CCOc1cc(C(=O)Nc2c3c(nn2C(C)(C)C)CS(=O)C3)cc(OCC)c1OCC (centres undefined),2.05,–
O=C(CCCN1C(=O)c2ccccc2C1=O)NCC1CCCO1 (centres undefined),4.77,–
CCOn1c(=O)c(=O)n(OCc2ccccc2)c2ccccc21,–,inactive
Oc1ccc(Cl)cc1-c1cc(-c2ccccc2)n[nH]1,3.38,–

SMILES,inhibition [%],outcome
O=C(c1ccco1)N1CCN(S(=O)(=O)c2ccc(F)cc2)CC1,10.1,–
CN1CCN(C(=O)/C(=C/c2ccc(F)cc2)NC(=O)c2ccccc2)CC1,1,–
Cc1ccc(S(=O)(=O)Nc2ccc3c(c2)c2c(n3S(=O)(=O)c3ccc(C)cc3)CCCC2=O)cc1,–,inactive
CCCNC(=O)c1ccc2c(c1)C1C3CCC(C3)C1C(c1ccccc1)N2 (centres undefined),–,inactive
Cc1ccc(S(=O)(=O)NC(CC(C)C)C(=O)N2CCN(C/C=C/c3ccccc3)CC2)cc1 (centres undefined),–,inactive
O=C(CNC(=O)c1cccs1)OCC(=O)c1ccc2ccccc2c1,4.05,–
c1ccc(-c2nnc(-c3ccncc3)o2)cc1,0.68,–
O=C(COC(=O)COc1ccc(Cl)cc1Cl)NC1CCCCCC1,2.47,–
O=C(CC1NC(=O)NC1=O)Nc1cccc2ccccc12 (centres undefined),2.7,–
CC(NC(=O)CC1Nc2ccccc2NC1=O)c1ccccc1 (centres undefined),17.6,–
COc1ccc(OC)c(C2NC(=O)NC(C)=C2C(=O)Nc2ccc(C)cc2)c1 (centres undefined),0.68,–
COc1ccc(NC(=O)c2cc3ccccn3n2)cc1,13.5,–
Cc1cccc(C)c1OCCOCCN1CCN(C)CC1,–,inactive
CCN(CC)c1ccc(C(=C2C=CC(=[N+](CC)CC)C=C2)c2ccccc2)cc1,–,inactive
O=C(Nc1nccs1)C1CCCN(S(=O)(=O)c2cccc3cccnc23)C1 (centres undefined),–,inactive
Cn1c(C(=O)N[C@@H](C(=O)O)c2ccccc2)cc2cc(Cl)ccc21,29.1,–
COc1ccc2nc(SCC(=O)NN)cc(C)c2c1,4.05,–
Cc1ccc(SCCC(=O)NCc2ccco2)cc1,–,inactive
CC(C)(C)c1nnc(NC(=O)c2ccc(Cl)nc2)s1,–,inactive
Cc1ccc(C(=O)O)cc1-c1ccc(/C=C2/NC(=O)N(c3ccccc3)C2=O)o1,10.3,–
N#Cc1ccccc1CN1C(=O)S/C(=C/c2cccn2-c2ccc(C(=O)O)cc2)C1=O,22.4,–
CCNc1nc(OCCNS(=O)(=O)c2cc(C)ccc2C)nc(N(C)C)n1,2.03,–

SMILES,inhibition [%],outcome
COc1ccccc1NC(=O)C(C)NS(=O)(=O)c1ccc(F)cc1 (centres undefined),7.5,–
CCc1ccc(OCCNC(=O)c2cccs2)cc1,1.35,–
COc1ccccc1NC(=O)CN(c1ccccc1OC)S(=O)(=O)c1ccccc1,3.3,–
Cc1c(C(=O)NCc2cccnc2)oc2ccccc12,1.35,–
CCc1cccc(NC(=O)CCCCCC2NC(=O)NC2C)c1 (centres undefined),–,inactive
COC(=O)C1=C(C)NC(=O)C1(NS(=O)(=O)c1ccc(C)cc1)C(F)(F)F (centres undefined),2.05,–
Cc1ccc(C)c(NC(=S)NCc2ccccc2)c1,9.07,–
CN1c2ccsc2/C(=N/NC(=O)c2c(F)cccc2F)CS1(=O)=O,10.2,–
O=C(O)C1=C(C(=O)Nc2ccc(F)c(Cl)c2)CCCC1,10.1,–
COC(=O)CSc1nnc(CNC(=O)c2cccs2)n1-c1cc(OC)ccc1OC,–,inactive
Cc1ccc(NC(=O)CSc2nnc(C3CCCCC3)n2N)cc1F,0.68,–
CCOC(=O)C1CCCN(c2ncnc3c2cnn3-c2ccc(Cl)cc2)C1 (centres undefined),29.7,–
CCOc1cccc(NC(=O)C2CCCN(S(=O)(=O)c3ccc(OC)cc3)C2)c1 (centres undefined),–,inactive
COc1cccc(NC(=O)C2CCCN2C(=O)OCc2ccccc2)c1 (centres undefined),4.05,–
O=C(O)c1cccc(S(=O)(=O)Nc2ccccc2Cl)c1,–,inactive
O=c1nc(N2CCOCC2)nc2n1CCO2,0.68,–
Cc1cc(=O)n2nc(N3CCCC(C(=O)NC4CCC(C)CC4)C3)sc2n1 (centres undefined),–,inactive
CN(C)c1nc(OCCNC(=O)COc2ccc(Cl)cc2Cl)nc(N2CCOCC2)n1,–,inactive
CCCCC(=O)Nc1ccc(C(=O)NN2C(=O)c3ccccc3C2=O)cc1,2.73,–
Cc1ccc(NC(=O)CSc2nc(CSc3ccc(C)cc3)cc(=O)[nH]2)cc1,–,inactive
O=C1c2cnc3nc(SCc4ccccc4)nn3c2CC2c3ccccc3CCN12 (centres undefined),1.36,–
